This passage reports growth results from PubChem BioAssay (NCI).

Each structure is given as a SMILES string. Where “and” joins values, the source holds several entries; their conditions need not be identical. Equal values may be shown once. Compounds without any hit were thinned out: in the full panel of roughly 83,000, 20% have a hit.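 Interpretation: 100, growth as untreated; towards 0, rising growth inhibition; 0, no net growth; 0 to -100, cell death. Compounds scoring below 10 were considered active.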 Calls of active or inactive are those of the source.

In this experiment the test system is MDA-MB-468 breast. Description: NCI-60 one-dose screen, 48 h (100 = growth as untreated, 0 = no growth, -100 = all killed). The note with it: 10 µM unless noted.
Take `CC1=C(CCCOC(=O)CN)C2=C(C)C3(CC3)[C@@](C)(O)C(=O)C2=C1`: the growth was 20.2% (inactive).

`O=P(Oc1ccc(Cl)cc1)(N1CC1)N1CC1`: the growth is 54.1% (inactive).

For the molecule `Cc1ccc(CNc2nc3ccc(OC/C(=C/F)CN)cc3o2)cn1`, the growth was 109% (inactive).

As to `ClC1OC(Cl)(Cl)C(Cl)(Cl)OC1(Cl)Cl` (centres undefined), the growth was 105% (inactive).

Consider `O=c1[nH]c2ccccc2n1C1CCN(CCCC(c2ccc(F)cc2)c2ccc(F)cc2)CC1`, for which the growth was 33% (inactive).

Turning to `C=C=[CH][Sn]([c]1ccccc1)([c]1ccccc1)[c]1ccccc1`, the growth is -66.5% (active).

For the molecule `CN1CCN(c2ccc(Cl)cc2)CC1`, the growth is 71.1% (inactive).

As for `O=C1CC2(CC3(Cl)C(Cl)=C(Cl)C2(Cl)C3(Cl)Cl)C(=O)O1` (centres undefined), the growth was 105% (inactive).

As for `C/C(=C\c1ccn(-c2ccc(N)cc2C(F)(F)F)n1)[C@@H]1C[C@@H]2O[C@]2(C)CCC[C@H](C)[C@H](O)[C@@H](C)C(=O)C(C)(C)[C@@H](O)CC(=O)O1`, the growth is 28.6% (inactive).

With `NC(CCl)CCl`, the growth was 96.8% (inactive).

As for `CC(=O)C(c1c(O)c2ccccc2oc1=O)c1cc(=O)oc2c1ccc1ccccc12` (centres undefined), the growth is 96.6% (inactive).

Regarding `Cc1cc(NC(=O)NCc2ccc(N3C(N)=NC(N)=NC3(C)C)cc2)ccc1S(=O)(=O)F`, the growth was 63.3% (inactive).

Consider `CCOc1cc(C=C(C#N)C#N)cc(Br)c1O`, for which the growth is 119% (inactive).

With `CN(C)C(=O)Oc1ccc(Br)cc1`, the growth was 98.6% (inactive).

With `O=C(Nc1ccc(O)cc1)C(Cl)(Cl)Cl`, the growth was 95.2% (inactive).

On to `CCCCN1CCCC[C@@H]1C(=O)N[C@H](C(=O)N(C)[C@H](CCc1nc(C(=O)N[C@@H](Cc2ccccc2)C[C@H](C)C(=O)OC)cs1)C(C)C)[C@@H](C)CC`, for which the growth is -1.75% (active).

Take `O=C(CCl)Nc1ccc(Cl)cc1`: the growth is 18.6% (inactive).

For `C1CNC2CCCC2C1` (centres undefined), the growth was 97.4% (inactive).

Turning to `O=C([O][Hg][c]1ccccc1)c1ccccc1`, the growth was -67.2% (active).

In the case of `C[C@]12CCc3nc(Nc4ccccc4F)sc3C1=CC[C@@H]1[C@@H]2CC[C@]2(C)C(=O)CC[C@@H]12`, the growth is 23.7% (inactive).

For the molecule `COc1ccc(-n2c(C)nc3cc(OC)c(OC)cc3c2=O)cc1OC`, the growth was 114% (inactive).

In the case of `Cc1nnc([S-])s1.[Au+].c1ccc([PH+](c2ccccc2)c2ccccc2)cc1`, the growth was -68.6% (active).

As to `COc1cc([C@@H]2c3cc4c(c(O)c3C[C@H]3COC(=O)[C@@H]32)OCO4)cc(OC)c1OC`, the growth was 5.12% (active).

On to `CC(/C=N/N=C(N)N)=N/N=C(N)N`, for which the growth was 93.9% (inactive).

`CC1=C(CN(O)C(N)=O)C2=C(C)C3(CC3)[C@](C)(O)C(=O)C2=C1`: the growth was -65.6% (active).

With `C[S+]1C=Cc2ccccc2C1c1ccc(Cl)cc1` (centres undefined), the growth was -40.7% (active).

On to `ClCCN(CCCl)Cc1ccc(Nc2ccnc3cc(Cl)ccc23)cc1`, for which the growth was -0.105% (active).

As to `O=Cc1cn(Cc2ccc(Cl)cc2)c2ccccc12`, the growth was -45% (active).

On to `CN(C)c1ccc(N)cc1`, for which the growth is 98% (inactive) and 5.01% (active).

Consider `COc1ccc(N(CC(=O)NCCC[Te]c2ccccc2)C(=O)CCSC2=C(C)C(=O)c3ccccc3C2=O)cc1`, for which the growth was -58.1% (active).

In the case of `CC[C@H](C)[C@H](NC(=O)c1nccn1C)C(=O)N(C)[C@H](C[C@@H](OC(C)=O)c1nc(C(=O)N[C@@H](Cc2ccccc2)C[C@H](C)C(=O)OC)cs1)C(C)C`, the growth is 25.7% (inactive).

On to `Clc1ccc2nnnn2n1`, for which the growth was 35.6% (inactive).

Turning to `CC[C@H](C)[C@H](NC(=O)[C@H]1CCCCN1C)C(=O)N(C)[C@H](C[C@@H](OC(C)=O)c1nc(C(=O)N[C@@H](Cc2ccccc2)C[C@H](C)C(=O)O)cs1)C(C)C`, the growth is -6.41% (active).

For `CC12CCC(O)CC1=CCC1C2CCC2(C)C(O)CCC12` (centres undefined), the growth was 99.4% (inactive).

In the case of `O=[N+]([O-])CC(c1ccccc1Cl)c1c(-c2ccccc2)[nH]c2ccccc12` (centres undefined), the growth was 7.39% (active).

Take `CC1=C2C(=C[C@@](C)(COS(C)(=O)=O)[C@@H]2O)C(=O)[C@](C)(O)C12CC2`: the growth was -54.8% (active).

Regarding `ClC1=C(Cl)C(Cl)(C2(Cl)C(Cl)=C(Cl)C(Cl)=C2Cl)C(Cl)=C1Cl`, the growth was -59.2% (active).

Take `[Cl][Hg][c]1ccc(Cl)s1`: the growth is -61% (active).

As to `NC(=S)c1cn(C2OC(CO)C(O)C2O)c2ncnc(N)c12` (centres undefined), the growth is -43.2% (active).
